Test results from PubChem BioAssay AID1233 (SRMLSC, 2008).
Results with a measured potency or affinity are listed apart.

target: HMG-CoA reductase [Enterococcus faecalis] (UniProt Q9FD70); assay: inhibitors of E. faecalis class II HMGR, confirmation, biochemical, Enterococcus faecalis (AID 1233);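 note: 0% = full reaction carrier wells and 100% = background wells lacking mevalonate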; conditions: purified E. faecalis HMGR, NADPH absorbance 340 nm kinetics; series mostly up to 100 µM; inhibition: at the top concentration

inhibition, inactive:
COC(=O)C(C)n1cnc2c(nnn2-c2ccc(OC)cc2)c1=O (stereo not drawn) -0.41%
Cc1cccc(NC(=O)CSc2ccc(-c3ccc4c(c3)OCO4)nn2)c1C -26.3%
COc1ccc(N2CC(C)(C)C2=O)cc1 -3.03%
NCCc1nnc(SCc2ccc(F)cc2)o1 0.65%
CCc1c(C)nc2ncnn2c1NCCc1ccccc1 0.91%
COc1ccc(CN2CCNC(=O)C2CC(=O)NCCc2c[nH]c3ccccc23)c(OC)c1 (stereo not drawn) 0.02%
O=C(CCCn1ncn2c(cc3occc32)c1=O)N1CCc2ccccc2C1 -2.7%
COc1ccc(/C=N/NC(=O)C(C)Sc2ccccn2)cc1[N+](=O)[O-] (stereo not drawn) -10%
O=C(CSc1nc2ccccc2n1CCc1ccccc1)N1CCOCC1 -2.07%
CC1=CC(C)C(C(=O)O)C(C(=O)O)C1 (stereo not drawn) -2.81%
O=C1NCCCC1C(=O)Nc1ccccc1C(F)(F)F (stereo not drawn) -6.64%
CCC(Sc1ccccn1)C(=O)Nc1cccc([N+](=O)[O-])c1 (stereo not drawn) -5.94%
Cc1ccc(NC(=O)CCc2ccc(S(=O)(=O)N3CCOCC3)cc2)c(C)c1 -6.25%
COc1ccc(N(C(C)C(=O)N/N=C/c2ccc(OC(C)C)cc2)S(C)(=O)=O)cc1 (stereo not drawn) -1.95%
Cc1cc(C)nc(N(C#N)CC(=O)N2CCC(C(N)=O)CC2)n1 -2.81%
Cc1cc(=O)[nH]c(SCCOc2ccc3c(c2)CCC3)n1 -3.48%
O=C(Nc1ccc(N2CCCCC2)cc1)c1ccc2c(c1)OCCO2 -4.93%
CC(C)CNC(=O)CSc1ccc(Cl)cc1 -5.13%
CC(=O)N(C)c1nc(N)n(-c2ccccc2)n1 -3.93%
COc1ccc(C(=O)C(C)OC(=O)c2cccc(S(=O)(=O)Nc3cc(Cl)c(OC)cc3OC)c2)cc1 (stereo not drawn) -1.47%
O=C(Nc1ccccc1)Nc1ccc2ocnc2c1 -4.39%
CCCNC(=O)c1cc2c(C(F)(F)F)nn(C)c2s1 -1.54%
CCOC(=O)Cc1csc(NC(=O)COc2cccc(C)c2)n1 -3.23%
CCCCOC(=O)c1nc[nH]c1C(=O)OCCCC -4.01%
O=[N+]([O-])c1ccc(N/N=C/c2ccc(O)c(O)c2O)c(S(=O)(=O)N2CCOCC2)c1 -14%
O=C(Cn1ncc2ccccc21)N1CCN(c2cccc(C(F)(F)F)c2)CC1 -4.82%
CCOC(=O)c1c(NC(=O)CSc2nnc(C)s2)sc2c1CCC(CC)C2 (stereo not drawn) -5.44%
O=C(Nc1ccccc1)C(Cc1ccccc1)NC(=O)C12CC3CC(CC(C3)C1)C2 (stereo not drawn) -2.25%
S=c1[nH]c2cc(Cl)ccc2s1 -0.06%
CC1CCN(c2cc(N)c(Cl)cc2[N+](=O)[O-])CC1 -3.93%
CCn1c2ccccc2c2cc(CNCc3ccc(OC)cc3OC)ccc21 -2.66%
O=C(Nc1ccc2c(c1)OCO2)c1noc2c1CCCCC2 -1.8%
O=C(CCn1cnnn1)Nc1ccc(Cl)c(Cl)c1 -6.48%
Cc1c(Br)c([N+](=O)[O-])nn1C(C)C(=O)Nc1ccc2c(c1)OCO2 (stereo not drawn) -2.77%
O=C(COC(=O)/C=C/c1cn(-c2ccccc2)nc1-c1cccnc1)Nc1ccc(Cl)cc1Cl -18.4%
Cc1ccc(S(=O)(=O)NCCCCCC(=O)N(C)C)cc1 -2.88%
O=C(CC1SCCNC1=O)Nc1ccc(F)c(Cl)c1 (stereo not drawn) -8.26%
O=C(CN1CCN(Cc2ccc(F)cc2Cl)C1=O)NCCc1ccc(Cl)cc1 -0.91%
